Here are results for 13 compounds from PubChem BioAssay (NCATS).

Assay [1] concerns the target Estrogen receptor (Homo sapiens) (UniProt P03372). The experiment in a line: qHTS assay for small molecule agonists of estrogen receptor alpha signaling (AID 588514).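 Also: 0% = vehicle only and 100% = reference agonist; nearly all actives have a fitted effect of over 70% in size.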 An outline of the steps:
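Efficacy is expressed against 20 nM 17-beta-estradiol (100%) and DMSO basal (0%); EC50 from Hill equation. Assay: beta-lactamase reporter in ER-alpha-UAS-bla HEK 293 cells, 18 h compound incubation, CCF4 detection.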
Background: qHTS replaces the single test concentration by a dilution series.

The target in assay [2] is Glucocorticoid receptor (Homo sapiens) (UniProt P04150). Nature of the assay: qHTS assay for small molecule agonists of glucocorticoid receptor signaling (AID 588532; active = well fitted curve in the direction sought with a large enough effect in the signal ratio, with a control signal flat; the % refers to the signal ratio; also: potency is read from the fitted curve at half-maximal effect;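 as to activation: 100% = dexamethasone at 0.1 µM and 0% = DMSO only wells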). Particulars: HeLa MMTV-bla, beta-lactamase ratio, agonist, 18 h; activation: stronger effect = higher value, percent of dexamethasone control, DMSO zero. The method, boiled down:
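Stimulation of a glucocorticoid response element-driven beta-lactamase gene was measured in HeLa cells. Responses were scaled between DMSO basal and 0.1 uM dexamethasone, then fitted for half-maximal stimulation.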

The target is the same in assay [3]. Nature of the assay: qHTS assay for small molecule antagonists of glucocorticoid receptor signaling (AID 588533; active = well fitted inhibition curve with a large enough effect in the signal ratio, with a control signal flat, not every such curve was filed as active; the % refers to the signal ratio;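 also: cells stimulated with 2 nM dexamethasone as agonist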; also: potency is read from the fitted curve at half-maximal effect). The method, boiled down: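 Antagonist-mode qHTS: compound titrations added to GRE-bla HeLa cells, then dexamethasone 2 nM final; 18 h, 37 C. CCF4 FRET fluorescence normalized to dexamethasone and DMSO; IC50 from Hill fit.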
The target in assay [4] is Vitamin D3 receptor (Homo sapiens) (UniProt P11473). The experiment in a line: qHTS assay for small molecule antagonists of vitamin D receptor signaling (AID 588541). Also: potency is read from the fitted curve at half-maximal effect. An outline of the steps: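 VDR-UAS-bla HEK293T cells (2000/well, 2% charcoal-stripped FBS) were treated with titrated compounds plus 1-alpha,25-dihydroxyvitamin D3 (50 nM or 3 nM final) for 16 h at 37 C. CCF4 beta-lactamase fluorescence was read; Hill fits gave IC50.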

Assay [5] shares this target. The experiment in a line: qHTS assay for small molecule agonists of vitamin D receptor signaling (AID 588543).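 Also: 0% = DMSO basal and 100% = reference agonist control.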 An outline of the steps: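 VDR-UAS-bla HEK293T cells, 2000/well, 2% charcoal-stripped FBS; compound titration 16 h at 37 C; CCF4 beta-lactamase ratio read. Normalized to 50 nM 1-alpha,25-dihydroxyvitamin D3 (100%) and DMSO; Hill fit gives EC50, efficacy.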
The target of assay [6] is Retinoic acid receptor RXR-alpha (Homo sapiens) (UniProt P19793). The experiment in a line: qHTS assay for small molecule agonists of retinoid X receptor alpha signaling (AID 588544). Also: potency is read from the fitted curve at half-maximal effect.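 As to activation: 0% = DMSO basal wells and 100% = reference agonist.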
The target of assay [7] is Thyroid hormone receptor beta (Homo sapiens) (UniProt P10828). Nature of the assay: qHTS assay for small molecule agonists of thyroid hormone receptor beta signaling (AID 588545). Also: potency is read from the fitted curve at half-maximal effect. An outline of the steps: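 In this cell-based screen, titrated compounds act on HEK 293 cells held in medium with 2% charcoal/dextran FBS, NEAA and pyruvate for 18 hrs at 37 C. Responses are expressed relative to T3 (10 nM) as 100% and basal DMSO as 0%.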

Assay [8] can be described thus: qHTS assay for small molecule antagonists of retinoid X receptor alpha signaling (AID 588546).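 Also: cells stimulated with 9-cis-retinoic acid as agonist; % is scaled to controls: 0 for no effect and ±100 for the full control effect.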 Conditions: HEK293T RXRa-UAS-bla, beta-lactamase ratio, antagonist mode; measured here: W530 green channel, cytotoxicity proxy. An outline of the steps: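 Beta-lactamase reporter inhibition, read as CCF4 fluorescence ratio (ex 405, em 460/530 nm) after 2 h at RT. HEK293T UAS-bla cells, 2500/well, were stimulated with 9-cis-RA at 500 or 100 nM final alongside test compound for 18 h at 37 C.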

In assay [9] the target is Thyroid hormone receptor beta (Homo sapiens) (UniProt P10828). The experiment in a line: qHTS assay for small molecule antagonists of thyroid hormone receptor beta signaling (AID 588547; active = well fitted inhibition curve with a large enough effect in the signal ratio, with a control signal flat, not every such curve was filed as active; the % refers to the signal ratio;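 also: cells stimulated with 0.4 nM T3 agonist during compound exposure; % is scaled to controls: 0 for no effect and ±100 for the full control effect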). Conditions: TR-UAS-bla HEK293, beta-lactamase ratio, antagonist mode, 18 h. An outline of the steps:
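TR-UAS-bla GripTite HEK293 cells in 2% charcoal/dextran FBS medium were preincubated 4 h at 37 C, given compound (0.59 nM to 92 uM) plus 0.4 nM T3 (final) for 18 h, then CCF4 for 2 h at RT; Hill fit gave IC50.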

Assay [10] is described as follows: qHTS assay for small molecule activators of the nuclear factor-kappa B (NF-kB) signaling pathway (AID 651749; active = well fitted activation curve with a large enough effect in the signal ratio; the % refers to the signal ratio; also: potency is read from the fitted curve at half-maximal effect; as to activation: % of control where 0% means no effect). Conditions: NF-kB-bla ME-180 cells, beta-lactamase FRET ratio, 16 h; activation: stronger effect = higher value. The method, boiled down:
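Human ME-180 cervical cells with an NF-kB-bla construct; compounds added via 23 nL pin transfer, DMSO as vehicle; incubation 16 hr. Reporter activity measured by FRET disruption.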

The target in assay [11] is Nuclear receptor subfamily 1 group I member 2 (Rattus norvegicus) (UniProt Q9R1A7). Nature of the assay: qHTS assay for small molecule activators of the rat pregnane X receptor (rPXR) signaling pathway (AID 651751; call rule not given here; also: 0% is about no effect). Conditions: rPXR reporter cells, luciferase (One-Glo), 24 h.
Assay [12] can be described thus: qHTS assay for small molecule activators of the human pregnane X receptor (PXR) signaling pathway (AID 720659; call rule not given here; also: 0% is about no effect).
For assay [13], the target named is Mitogen-activated protein kinase 10 (Mus musculus) (UniProt Q61831). Nature of the assay: JNK3 AlphaScreen Assay (AID 530; active = well fitted curve in either direction with a large enough effect, not every such curve was filed as active;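 also: kinase came from lysate of stimulated human HepG2 cells; signal reports phosphorylation of biotinylated GST-cJun 1-79 at Ser73 with 10 µM ATP; % is scaled to controls: 0 for no effect and ±100 for the full control effect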). The method, boiled down:
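Phosphorylation of biotinylated GST-cJun(1-79) at Ser73 is measured by AlphaScreen proximity luminescence. Enzyme is JNK3 in HepG2 lysates activated with interleukin-1beta and tumor necrosis factor alpha; ATP is 10 uM final.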

Assay [14] is described as follows: Cellular Toxicity (caspase-3) Jurkat (AID 655; active = well fitted activation curve with a large enough effect;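 also: cells exposed to compound for 16 h at 37 °C before reading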; also: potency is read from the fitted curve at half-maximal effect). Particulars: Jurkat caspase-3 activation, luminescence; caspase-3 activation: at 92.2 µM (top of the series), DMSO = 0%, tamoxifen = 100%. The method, boiled down:
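Jurkat cells (5000/well) in complete medium exposed 16 h at 37 C; caspase-3/7 activity read by Caspase-Glo luminescence after 20 min at room temperature. Normalized to DMSO and 100 uM tamoxifen; AC50 from Hill fits.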

A short description of assay [15]: qHTS assay for small molecule agonists of the antioxidant response element (ARE) signaling pathway (AID 651741; active = well fitted activation curve with a large enough effect in the signal ratio; the % refers to the signal ratio; also: potency is read from the fitted curve at half-maximal effect). The method, boiled down:
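Reporter: beta-lactamase under ARE, stably in HepG2. Exposure: 16 h, 37 C, compounds delivered in DMSO by pin tool after 5 h cell preincubation. Readout: FRET substrate fluorescence after 2 h at RT.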

Assay [16] can be described thus: Stat Signaling Pathway (AID 446; active = well fitted curve in either direction with a large enough effect, not every such curve was filed as active;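 also: ME-180 cervical cancer cells given 40 pM IL-6 alongside compound; SIE-controlled beta-lactamase reporter measured as 460/530 nm FRET emission ratio; % is scaled to controls: 0 for no effect and ±100 for the full control effect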). An outline of the steps: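 Compound effects on IL-6-induced STAT reporter activity were measured in ME-180 cells. After overnight culture, cells were co-treated with 40 pM IL-6 for 5 hrs before beta-lactamase substrate loading at room temperature.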
Assay [17] concerns the target Glucocorticoid receptor (Homo sapiens) (UniProt P04150). The experiment in a line: GR-GFP Redistribution (AID 450;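 active = compounds whose dose series gives a full or clear partial fitted curve of increased nuclear translocation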; also: potency is read from the fitted curve at half-maximal effect). Conditions: U2OS GR-GFP nuclear translocation, laser cytometry, 2 h.

Where “and” joins values, the source holds several entries; their conditions need not be identical. Equal values may be shown once. Results filed as inconclusive are left out. Calls of active or inactive are those of the source. Unless noted, calls follow the shape of the full dose curve. Where a SMILES comes first, the peptide text is derived from it.

Sequence of Thyroid hormone receptor beta (Homo sapiens) (P10828 whole entry, looked up): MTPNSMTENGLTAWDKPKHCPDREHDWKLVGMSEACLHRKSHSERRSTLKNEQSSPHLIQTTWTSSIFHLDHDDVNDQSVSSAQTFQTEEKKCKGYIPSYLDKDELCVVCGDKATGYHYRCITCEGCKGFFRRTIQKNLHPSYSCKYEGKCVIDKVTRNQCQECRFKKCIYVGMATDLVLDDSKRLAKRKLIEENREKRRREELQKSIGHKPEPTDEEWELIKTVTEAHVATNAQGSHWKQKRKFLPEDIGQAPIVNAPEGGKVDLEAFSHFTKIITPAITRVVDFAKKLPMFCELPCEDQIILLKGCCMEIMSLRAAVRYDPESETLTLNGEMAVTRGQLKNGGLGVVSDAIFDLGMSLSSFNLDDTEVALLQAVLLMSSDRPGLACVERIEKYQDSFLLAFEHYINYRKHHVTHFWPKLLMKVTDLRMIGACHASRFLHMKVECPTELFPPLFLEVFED
Sequence of Estrogen receptor (Homo sapiens) (P03372 whole entry, looked up): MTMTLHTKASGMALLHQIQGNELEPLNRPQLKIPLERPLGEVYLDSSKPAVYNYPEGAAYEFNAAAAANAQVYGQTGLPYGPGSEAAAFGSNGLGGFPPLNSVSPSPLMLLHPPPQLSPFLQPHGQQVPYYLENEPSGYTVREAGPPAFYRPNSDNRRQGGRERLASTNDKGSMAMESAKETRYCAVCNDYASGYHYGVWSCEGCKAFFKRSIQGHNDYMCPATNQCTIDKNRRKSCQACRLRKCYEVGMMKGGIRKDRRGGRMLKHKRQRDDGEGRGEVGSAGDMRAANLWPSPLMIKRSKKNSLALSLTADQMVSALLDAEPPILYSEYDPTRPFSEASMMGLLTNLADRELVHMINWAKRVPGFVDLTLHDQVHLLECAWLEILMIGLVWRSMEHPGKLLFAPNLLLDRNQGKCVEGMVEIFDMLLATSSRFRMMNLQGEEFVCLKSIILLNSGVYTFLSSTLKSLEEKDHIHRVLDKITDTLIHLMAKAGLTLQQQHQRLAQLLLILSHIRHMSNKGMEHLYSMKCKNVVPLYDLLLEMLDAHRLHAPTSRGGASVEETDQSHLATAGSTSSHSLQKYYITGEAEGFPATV
Sequence of Vitamin D3 receptor (Homo sapiens) (P11473 whole entry, looked up): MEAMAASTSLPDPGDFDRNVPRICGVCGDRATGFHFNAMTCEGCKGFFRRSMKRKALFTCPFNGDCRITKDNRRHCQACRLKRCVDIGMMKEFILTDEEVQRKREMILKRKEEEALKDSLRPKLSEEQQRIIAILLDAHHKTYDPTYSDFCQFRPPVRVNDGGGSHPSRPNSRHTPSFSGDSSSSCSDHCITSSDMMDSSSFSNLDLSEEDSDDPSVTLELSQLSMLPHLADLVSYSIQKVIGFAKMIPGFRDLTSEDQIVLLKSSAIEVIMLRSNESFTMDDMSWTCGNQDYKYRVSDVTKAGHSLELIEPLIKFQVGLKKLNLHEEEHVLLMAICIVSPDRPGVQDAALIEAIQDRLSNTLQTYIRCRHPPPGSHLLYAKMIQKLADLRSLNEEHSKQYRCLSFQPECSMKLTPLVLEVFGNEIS
Sequence of Retinoic acid receptor RXR-alpha (Homo sapiens) (P19793 whole entry, looked up): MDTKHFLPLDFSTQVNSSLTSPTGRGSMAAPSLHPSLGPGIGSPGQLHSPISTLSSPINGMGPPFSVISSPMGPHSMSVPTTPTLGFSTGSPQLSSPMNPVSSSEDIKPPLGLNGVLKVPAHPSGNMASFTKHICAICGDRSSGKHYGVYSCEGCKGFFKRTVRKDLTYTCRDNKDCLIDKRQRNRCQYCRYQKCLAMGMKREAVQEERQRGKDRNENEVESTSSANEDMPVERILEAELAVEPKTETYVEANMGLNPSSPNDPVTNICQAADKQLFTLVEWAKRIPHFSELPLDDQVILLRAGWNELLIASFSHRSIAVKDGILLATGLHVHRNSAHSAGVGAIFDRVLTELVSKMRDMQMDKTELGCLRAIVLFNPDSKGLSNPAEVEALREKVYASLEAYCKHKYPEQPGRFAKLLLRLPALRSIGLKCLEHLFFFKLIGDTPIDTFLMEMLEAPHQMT
Sequence of Glucocorticoid receptor (Homo sapiens) (P04150 whole entry, looked up): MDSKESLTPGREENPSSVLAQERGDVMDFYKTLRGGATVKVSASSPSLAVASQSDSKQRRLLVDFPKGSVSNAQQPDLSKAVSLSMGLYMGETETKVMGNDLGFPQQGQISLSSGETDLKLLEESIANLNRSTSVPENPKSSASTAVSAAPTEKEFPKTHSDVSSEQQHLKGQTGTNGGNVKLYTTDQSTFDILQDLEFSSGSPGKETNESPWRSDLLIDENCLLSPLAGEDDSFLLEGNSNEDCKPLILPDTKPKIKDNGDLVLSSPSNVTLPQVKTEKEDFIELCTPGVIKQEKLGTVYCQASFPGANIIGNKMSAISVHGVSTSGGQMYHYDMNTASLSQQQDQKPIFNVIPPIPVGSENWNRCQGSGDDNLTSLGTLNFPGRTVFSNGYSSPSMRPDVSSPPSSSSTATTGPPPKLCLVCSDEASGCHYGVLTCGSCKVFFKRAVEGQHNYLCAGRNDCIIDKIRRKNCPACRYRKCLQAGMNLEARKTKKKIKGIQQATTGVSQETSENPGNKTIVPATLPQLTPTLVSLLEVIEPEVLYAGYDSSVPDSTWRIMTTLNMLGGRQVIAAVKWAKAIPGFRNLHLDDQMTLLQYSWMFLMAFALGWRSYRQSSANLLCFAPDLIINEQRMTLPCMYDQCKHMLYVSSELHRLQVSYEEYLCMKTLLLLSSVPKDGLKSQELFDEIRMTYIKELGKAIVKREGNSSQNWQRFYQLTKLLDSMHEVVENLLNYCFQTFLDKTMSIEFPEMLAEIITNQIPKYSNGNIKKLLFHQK
Sequence of Nuclear receptor subfamily 1 group I member 2 (Rattus norvegicus) (Q9R1A7 whole entry, looked up): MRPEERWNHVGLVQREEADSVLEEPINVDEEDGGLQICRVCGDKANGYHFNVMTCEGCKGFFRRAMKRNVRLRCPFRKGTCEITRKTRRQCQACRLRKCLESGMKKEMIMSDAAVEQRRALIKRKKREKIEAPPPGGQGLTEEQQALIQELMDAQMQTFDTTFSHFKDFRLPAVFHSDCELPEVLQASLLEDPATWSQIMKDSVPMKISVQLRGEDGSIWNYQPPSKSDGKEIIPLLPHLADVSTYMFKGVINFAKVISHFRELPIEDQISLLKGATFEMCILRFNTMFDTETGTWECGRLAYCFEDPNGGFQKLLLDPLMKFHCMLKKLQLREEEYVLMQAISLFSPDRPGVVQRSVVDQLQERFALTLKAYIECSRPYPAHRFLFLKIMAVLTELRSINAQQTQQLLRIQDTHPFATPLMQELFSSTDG

On to `OC(c1ccc(Cl)cc1)(c1ccc(Cl)cc1)C(Cl)(Cl)Cl`, for which the Potency result in assay [1], in [3], in assay [4], in assay [6] and in assay [7] was “inactive” each time. For the same compound, the values for the activation in [2] and in assay [10] were 4.22% (inactive) and -0.969% (inactive), respectively. Further, the outcome in [5] and in assay [12] was inactive. In addition, the max response in [8] is -2.98%; in [11], -0.762% (inactive) and 6.21% (inactive). Also, the activity change % (negative = inhibition) in assay [9] was -3.99% (inactive).

With `[CH3][Hg][Cl]`, in [13], the compound was called inactive. In addition, the caspase-3 activation in assay [14] is -8.35% (inactive). Moreover, the activation in assay [2] is -4.13% (inactive). For the same compound, the Potency in [3] was 11.2 µM (active); in [4] it was 3.16 µM (active); in assay [15] it was 23.7 µM (active). In addition, the max response in assay [8] was -30.3%.

On to `c1ccc2cc3c(cc2c1)-c1cccc2cccc-3c12`, for which the caspase-3 activation in [14] is -1.28% (inactive). For the same compound, the Potency is 15.8 µM (active) in assay [2]; 2.82 µM (active) in [6]; 7.94 µM (active) in assay [7]; 1.88 µM (active) and 1.93 µM (active) in [15]; 7.08 µM (active) and 4.47 µM (active) in assay [10]. In addition, in [11], the max response is 5.83% (inactive) and 4.65% (inactive).

On to `CC(C)C[C@H](NC(=O)[C@@H]1CCCN1C(=O)[C@@H](N)Cc1ccc(O)cc1)C(=O)NCC(N)=O` (H-YPLG-NH2), for which the outcome in assay [16] was inactive. The Potency in assay [17] was > 20.6 µM (inactive).

With `Oc1c(Br)c(Br)c(Br)c(Br)c1Br`, the Potency was 31.6 µM (active) in assay [14] and 39.8 µM (active) in assay [3]. For the same compound, the call in assay [5] and in assay [12] was inactive.

`[Cd+2].[Cl-].[Cl-]`: in assay [14], the caspase-3 activation is -2.73% (inactive). Also, in [7], the Potency entry was “inactive”.

As to `C[C@@H]1CC[C@@]2(OC1)O[C@H]1[C@@H](O)[C@H]3[C@@H]4CC[C@H]5C[C@@H](O[C@@H]6O[C@H](CO)[C@H](O[C@@H]7O[C@H](CO)[C@@H](O)[C@H](O[C@@H]8OC[C@@H](O)[C@H](O)[C@H]8O)[C@H]7O[C@@H]7O[C@H](CO)[C@@H](O)[C@H](O[C@@H]8O[C@H](CO)[C@@H](O)[C@H](O)[C@H]8O)[C@H]7O)[C@H](O)[C@H]6O)[C@H](O)C[C@]5(C)[C@H]4CC[C@]3(C)[C@H]1[C@@H]2C`, the compound was classed as inactive in [12].

Turning to `N#CC(Cl)Cl`, the compound was classed as inactive in assay [13] and in [12]. The Potency in [14] was 5.01 µM (active). Further, the Potency entry in assay [4] and in assay [6] was “inactive” each time. Moreover, the max response in assay [8] was 6.6%; in [11], 0.641% (inactive). Further, in assay [10], the activation is -2.38% (inactive).

On to `OC(Cc1ccccc1)(c1ccccc1)C1CN2CCC1CC2` (stereo not given), for which the compound was called inactive in assay [16]. Moreover, the Potency in [17] was > 20.6 µM (inactive).

`COCC(C)OC(=O)c1c(N)n(Cc2ccco2)c2nc3ccccc3nc12` (stereo not given): in [16], the compound was classed as inactive. Also, the Potency in [17] was > 20.6 µM (inactive).

Regarding `CN1CCC(OC(=O)C2c3ccccc3Oc3ccccc32)CC1`, the result in assay [16] was inactive. Moreover, the Potency in assay [17] was > 20.6 µM (inactive).

As for `Cc1c(N=Cc2c(O)n(CCc3ccc(F)cc3)c(=O)[nH]c2=O)c(=O)n(-c2ccccc2)n1C`, the result in assay [16] was inactive. The Potency in assay [17] was > 20.6 µM (inactive).

With `C(=NC1CCCCC1)=NC1CCCCC1`, the Potency result in assay [1], in assay [4] and in [7] was “inactive” each time. The result in assay [5] and in [12] was inactive. In addition, the activity change % (negative = inhibition) in [9] is -20.1% (inactive) and -3.06% (inactive). Moreover, the Potency in assay [15] is 24.3 µM (active). In addition, the activation in assay [10] is 0.442% (inactive) and -0.633% (inactive). The max response in [11] is 0.443% (inactive) and 0.275% (inactive).
